Measured values from the supplement of paper PMC13380429.
Values without a mark were called inactive.

Tested on: Vero E6 infected with SARS-CoV-2
Experiment: inhibition of SARS-CoV-2 cytopathic effect; higher = more antiviral protection, active = above 15
Conditions: 48 h

Row | SMILES | inhibition of SARS-CoV-2 cytopathic effect (1 nM) | inhibition of SARS-CoV-2 cytopathic effect (8.33 nM) | inhibition of SARS-CoV-2 cytopathic effect (100 nM) | inhibition of SARS-CoV-2 cytopathic effect (833.33 nM) | inhibition of SARS-CoV-2 cytopathic effect (10000 nM)
1 | OCCN1CCN(CC/C=C2/c3ccccc3Sc3ccc(C(F)(F)F)cc32)CC1 [flupentixol] | -4.51% | 0.12% | -2.01% | -0.29% | 0.08%
2 | Cc1cc(C(=O)N2Cc3cnn(C)c3Nc3ccccc32)ccc1CNC(=O)N1CCC[C@H]1C(=S)N1CCCN(C)CC1 | -0.76% | -1.38% | -3.62% | -1.74% | -2.86%
3 | COc1ccc(-c2cc3c(C)nc(N)nc3n([C@H]3CC[C@H](OCCO)CC3)c2=O)cn1 | -0.21% | 2.83% | 0.43% | -10.1% | -10.3%
4 | C[C@]12CC[C@H]3[C@@H](CCC4=CC(=O)CC[C@@H]43)[C@@H]1CC[C@@H]2O [Nandrolone] | -1.64% | -1.9% | -1.06% | 1.95% | -0.94%
5 | FC(F)(F)c1cccc(-c2noc(-c3cc(-c4ccccc4)c(C(F)(F)F)s3)n2)c1 | 1.19% | 0.95% | -0.54% | 1.01% | 1.68%
6 | COc1cc(OC)c(/C=C/S(=O)(=O)Cc2ccc(OC)c(OP(=O)(O)O)c2)c(OC)c1 [briciclib] | 1.41% | 1.56% | -1.04% | -0.82% | -1.99%
7 | COc1ccc(-c2coc3cc(O)ccc3c2=O)cc1 [formononetin] | 0.45% | 1.81% | 1.27% | -2.13% | -0.02%
8 | [Cl][Ru-]([Cl])([Cl])[Cl].[Na+].c1ccc2[nH]ncc2c1.c1ccc2[nH]ncc2c1 | 2.72% | 0.03% | 1.2% | 5.02% | 18% (active)
9 | CCN(CC)CCOc1ccc(C(O)(Cc2ccc(Cl)cc2)c2ccc(C)cc2)cc1 (stereo not given) [Triparanol] | -0.73% | 1.69% | -1.43% | -2.54% | 51.4% (active)
10 | CCCC(C)C1(CC)C(=O)NC(=O)NC1=O (stereo not given) [pentobarbital] | 2.05% | 2% | 1.92% | -1.44% | -1.04%
11 | Cc1ccccc1-c1cc(N2CCN(C)CC2)ncc1N(C)C(=O)C(C)(C)c1cc(C(F)(F)F)cc(C(F)(F)F)c1 [netupitant] | 0.76% | 0.01% | -1.38% | -1.26% | 8.28%
12 | C[C@@H]1COCCN1c1cc(=O)n2c(n1)N(Cc1cncc(Cl)c1)[C@H](C(F)(F)F)CC2 | -2.96% | 2.22% | -0.24% | 7.24% | 44.4% (active)
13 | Cc1ccc(-n2sc(=O)n(Cc3ccc(F)cc3)c2=O)cc1 | 1.81% | -0.78% | 0.17% | -0.22% | -3.39%
14 | CCOc1nc2c(N)ncnc2n1CC | -1.28% | 2.22% | -1.47% | 1.94% | -1.72%
15 | COc1ccc2c3c1O[C@H]1C[C@@H](O)C=C[C@@]31CCN(C)C2 [galantamine] | 0.63% | 3.15% | 2.16% | 2.11% | 0.3%
16 | CC(C)(C#N)c1ccc(N2C(=O)OCc3cnc4ccc(-c5cnc6ccccc6c5)cc4c32)cc1 | 4.95% | 2.48% | 2.65% | 2.93% | 4.4%
17 | COC(=O)N[C@H](C(=O)N1CCC[C@H]1c1ncc(-c2ccc(-c3ccc(-c4cnc([C@@H]5CCCN5C(=O)[C@@H](NC(=O)OC)C(C)C)[nH]4)cc3)cc2)[nH]1)C(C)C [daclatasvir] | -1.73% | 0.14% | -0.71% | -2.47% | -0.59%
18 | Cc1nc2c([nH]1)-c1ccccc1N(C(=O)c1ccc(NC(=O)c3ccccc3-c3ccccc3)cc1)CC2 [conivaptan] | 3.24% | -1.76% | 0.14% | -0.62% | -6.5%
19 | C[C@]12COC(=O)C[C@@H]1CC[C@@H]1[C@@H]2CC[C@@]2(C)[C@H]1CC[C@]2(C)O [Oxandrolone] | 1.55% | 0.57% | -0.27% | -0.56% | 0.44%

Row | SMILES | inhibition of SARS-CoV-2 cytopathic effect (1 nM) | inhibition of SARS-CoV-2 cytopathic effect (8.33 nM) | inhibition of SARS-CoV-2 cytopathic effect (100 nM) | inhibition of SARS-CoV-2 cytopathic effect (833.33 nM) | inhibition of SARS-CoV-2 cytopathic effect (10000 nM)
20 | CC(=O)Oc1cccc(C(=O)O)c1OC(C)=O [dipyrocetyl] | -0.44% | -1.4% | 2.59% | -0.15% | 5.25%
21 | COc1cc(C(C)=O)ccc1OCCCN1CCC(c2noc3cc(F)ccc23)CC1 [iloperidone] | -1.11% | -0.19% | 0.99% | -0.53% | -3.95%
22 | O=C(O)CNC(=O)c1c(O)c2ccccc2n(Cc2ccccc2)c1=O | -0.58% | -1.09% | 0.41% | -0.62% | -1.13%
23 | Nc1nc(NCCc2ccc(O)cc2)nc2nc(-c3ccco3)nn12 | 0.11% | -0.03% | -0.54% | -1.25% | -5.15%
24 | COC(=O)[C@]12CCC(C)(C)C[C@H]1[C@H]1C(=O)C=C3[C@@]4(C)C=C(C#N)C(=O)C(C)(C)[C@@H]4CC[C@@]3(C)[C@]1(C)CC2 [Bardoxolone Methyl] | 2.85% | 3.94% | -1.03% | 33.7% (active) | -23.4%
25 | CC(=O)Oc1cc(C(F)(F)F)ccc1C(=O)O [triflusal] | -0.9% | -0.53% | -1.38% | 0.3% | 4.74%
26 | CC(C)Oc1cccc(CC(=O)N2CCC[C@](CC[N+]34CCC(c5ccccc5)(CC3)CC4)(c3ccc(Cl)c(Cl)c3)C2)c1 | 1.67% | 0.54% | 0.54% | 4.46% | 1.59%
27 | CNC(=O)c1cc(Oc2ccc(NC(=O)Nc3ccc(Cl)c(C(F)(F)F)c3)cc2)ccn1 [sorafenib] | -0.83% | 1.38% | 2.59% | 2.85% | 16.4% (active)
28 | N#Cc1nn(-c2c(Cl)cc(C(F)(F)F)cc2Cl)c(N)c1[S+]([O-])C(F)(F)F (stereo not given) [fipronil] | 0.34% | 3.14% | 1.21% | 3.8% | 3.66%
29 | CCCn1c(=O)c2[nH]cnc2n(-c2ccc(Cl)cc2)c1=O [arofylline] | -3.55% | -1.13% | 0.16% | -6.97% | -3.81%
30 | CN1C[C@@H]2C[C@H]1CN2c1cc2c(cc1F)c(=O)c(C(=O)O)cn2C1CC1 [danofloxacin] | 0.88% | -1.78% | 0.43% | 2.27% | 6.15%
31 | FC(F)c1nc2ccccc2n1-c1nc(N2CCOCC2)nc(N2CCOCC2)n1 | -2.17% | -0.7% | 0.03% | -2.96% | -6.67%
32 | CCCCCCCCCCCCc1ccc(S(=O)(=O)Nc2nncs2)cc1 | -0.85% | 0.48% | -0.22% | -2.3% | -0.65%
33 | CC(=O)N[C@@H](CC(C)C)C(=O)O [acetyl-l-leucine] | 1.37% | -0.18% | -0.14% | -1.79% | -0.49%
34 | CCOC(=O)OC(C)OC(=O)[C@@H]1N2C(=O)[C@@H](NC(=O)[C@H](N)c3ccccc3)[C@H]2SC1(C)C (stereo not given in full) [bacampicillin] | 8.5% | 1.16% | -0.89% | -1.91% | -2.49%
35 | COc1cc2nccc(Oc3ccc(NC(=O)NC4CC4)c(Cl)c3)c2cc1C(N)=O [lenvatinib] | -1.78% | -0.25% | -0.32% | -0.03% | 8.44%
36 | CC(=O)Nc1ccc(S(=O)(=O)c2ccc(NC(C)=O)cc2)cc1 [acedapsone] | -1.54% | -3.01% | -3.82% | -1.51% | 5.34%
37 | O=C(c1ccc(OCCN2CCCCC2)cc1)c1c(-c2ccc(O)cc2)sc2cc(O)ccc12 [raloxifene] | 3.31% | 1.2% | 2.79% | 4.77% | 24.4% (active)
38 | CCN1CCN(c2ccc(C(C)(C)NC(=O)c3cc4[nH]c5ccccc5c(=O)c4cc3F)cn2)CC1 | 0.53% | -0.52% | 3.59% | 2.28% | 26.8% (active)
